ASK1 inh = inhibitors of human ASK1 kinase | AlphaScreen MKK6 phosphorylation by ASK1, luminescence | actives 0.99% (n = 22,000) | inhibition, % at 7.44 µM | Q99683; in the data active = inhibition above about 35%
Target sequence (Q99683 whole entry, looked up): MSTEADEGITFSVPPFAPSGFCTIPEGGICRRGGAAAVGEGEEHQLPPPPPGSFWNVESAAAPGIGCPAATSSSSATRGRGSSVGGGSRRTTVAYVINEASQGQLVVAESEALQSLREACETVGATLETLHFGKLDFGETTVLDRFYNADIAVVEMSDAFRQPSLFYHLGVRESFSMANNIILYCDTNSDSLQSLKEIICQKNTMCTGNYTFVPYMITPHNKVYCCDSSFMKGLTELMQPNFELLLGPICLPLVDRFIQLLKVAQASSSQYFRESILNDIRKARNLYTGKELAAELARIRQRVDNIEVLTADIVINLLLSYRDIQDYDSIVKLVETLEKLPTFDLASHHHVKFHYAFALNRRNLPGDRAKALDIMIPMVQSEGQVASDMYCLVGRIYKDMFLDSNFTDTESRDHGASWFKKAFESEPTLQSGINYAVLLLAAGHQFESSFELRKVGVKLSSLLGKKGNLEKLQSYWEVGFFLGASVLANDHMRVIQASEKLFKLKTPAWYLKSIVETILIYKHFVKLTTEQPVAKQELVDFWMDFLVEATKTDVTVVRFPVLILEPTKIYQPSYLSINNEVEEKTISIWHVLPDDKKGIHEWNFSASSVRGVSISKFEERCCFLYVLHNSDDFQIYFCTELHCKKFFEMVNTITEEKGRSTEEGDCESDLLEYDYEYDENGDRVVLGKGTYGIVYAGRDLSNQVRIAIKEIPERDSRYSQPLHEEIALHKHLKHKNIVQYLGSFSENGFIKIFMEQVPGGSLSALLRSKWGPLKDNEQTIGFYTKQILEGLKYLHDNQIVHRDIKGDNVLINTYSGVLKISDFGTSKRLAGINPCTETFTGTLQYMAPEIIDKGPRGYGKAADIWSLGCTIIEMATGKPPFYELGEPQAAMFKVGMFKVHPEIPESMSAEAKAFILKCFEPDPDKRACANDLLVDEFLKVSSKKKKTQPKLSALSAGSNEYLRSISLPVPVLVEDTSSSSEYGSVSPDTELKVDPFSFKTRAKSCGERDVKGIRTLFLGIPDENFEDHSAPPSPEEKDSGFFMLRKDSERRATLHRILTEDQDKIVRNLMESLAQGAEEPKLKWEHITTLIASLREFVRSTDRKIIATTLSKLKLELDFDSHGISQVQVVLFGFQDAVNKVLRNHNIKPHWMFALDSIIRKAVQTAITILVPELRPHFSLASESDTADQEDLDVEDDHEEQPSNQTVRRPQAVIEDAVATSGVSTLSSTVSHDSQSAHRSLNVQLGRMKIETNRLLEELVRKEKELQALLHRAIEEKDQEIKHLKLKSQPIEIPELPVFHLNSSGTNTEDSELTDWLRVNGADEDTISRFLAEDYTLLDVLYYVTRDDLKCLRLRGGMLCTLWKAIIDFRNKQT
ULK1 inh = human ULK1 kinase inhibition, primary screen | inhibition, % at 5.96 µM | O75385 | AID 1259251 | actives 1.9% (n = 30,000) | AlphaScreen Atg13 phosphorylation by ULK1, luminescence; in the data active = inhibition above about 43%
Hits are given with their value; 0 = inactive; - = no result shown. An excerpt weighted towards active compounds, which were near 2.5% of everything screened.

SMILES	ASK1 inh	ULK1 inh
O=C(Nc1ccc(N2CCOCC2)cc1)c1cccc(Nc2ccncn2)n1	0	52
O=C(c1cc2nc(-c3ccco3)cc(C(F)(F)F)n2n1)N1CCCCC1	-	0
CCNc1nc(Nc2cc(OC)c(OC)c(OC)c2)c2[nH]cnc2n1	0	0
CCCCn1c2c(=O)n(C)c(=O)n(C)c2n2c(-c3ccc(Cl)cc3)nnc12	-	0
c1cc(Nc2cc(Nc3ccc(N4CCOCC4)cc3)ncn2)ccn1	0	82.4
CCNC(=O)c1ccc(COc2cccc3c2OC(C)(C)C3)cc1	-	0
CCCNC(=O)c1ccnc(Nc2ccncn2)c1	0	0
CNC(=O)c1cc(F)ccc1Nc1cc(Nc2ccc3c(c2)NC(=O)C3)ncc1C(F)(F)F	0	64
COc1cc2nc(-c3c(C)nn(C)c3C)nc(NC3CC3)c2cc1OC	0	0
NC(=O)c1ccccc1Nc1nc(Nc2ccc(N3CCOCC3)c(F)c2F)ncc1Cl	0	0
CS(=O)(=O)Cc1ccc(-c2ccnc(Nc3ccc(S(N)(=O)=O)cc3)n2)cc1	0	50
c1ccc(OCCNc2nc(-c3ccccc3)nc3c2ncn3C2CCCCC2)cc1	0	0
CC(=O)c1ccc(Nc2nccc(-c3ccc(NS(C)(=O)=O)cc3)n2)cc1	0	55.1
COc1cc(Nc2nc(-c3cccc(N)c3)nc3c2ncn3Cc2ccc(C(F)(F)F)cc2)cc(OC)c1OC	0	0
NC(Cc1ccccc1)c1nc2ccc(-c3cncc4ccccc34)cc2[nH]1 (configuration not stated)	0	57
O=C(NCc1cccc(C(F)(F)F)c1)c1ccnc(Nc2ccccn2)c1	0	0
O=C(Nc1ccc2c(c1)OCO2)c1cccc(Nc2nccc3ccccc23)c1	0	0
O=C(O)c1ccccc1Nc1ccccn1	-	0
CC(C)c1ccc(-n2cc(-c3ccc(C(=O)NCCCO)cn3)cn2)cc1	-	0
COc1cc(Nc2cc(C)nc(Nc3ccc(C(F)(F)F)cc3)n2)cc(OC)c1OC	0	0
CC(C)N(CCNc1nc(-c2ccc(C(=O)NC3CC3)cc2)nc2c1ncn2C(C)C)C(C)C	0	0
CC(=O)c1cccc(-c2nc(NCc3ccccc3)c3[nH]cnc3n2)c1	0	0
O=C(Nc1ccc(N2CCOCC2)cc1)c1cccc(Nc2ccc(-n3ccnc3)cc2)c1	0	44.4
CCN(CC)C(=O)C1CCCN(c2cc(C(=O)Nc3ccccc3)ccn2)C1 (configuration not stated)	0	0
CC(=O)Nc1ccc(Nc2cc(N3CCN(c4ccccn4)CC3)ncn2)cc1	0	0
SMILES	ASK1 inh	ULK1 inh
Cc1ncn(-c2ccc(Nc3ncc4ccnc(-c5ccccc5)c4n3)cc2)n1	0	0
CNC(=O)c1ccc(Nc2cc(Nc3ccccc3C(=O)NC)c(C(F)(F)F)cn2)nc1	0	87.4
CC(=O)Oc1ccc(/C=C(\C#N)C(=O)Nc2ccc([N+](=O)[O-])cc2)cc1Br	-	0
c1cn(-c2ccc(Nc3ncc4ccc(-c5cn[nH]c5)cc4n3)cc2)cn1	0	90
CS(=O)(=O)Nc1ccc(-c2ccnc(Nc3cccc(S(N)(=O)=O)c3)n2)cc1	0	58
CCS(=O)(=O)c1ccc(-c2ccnc(Nc3ccc(S(N)(=O)=O)cc3)n2)cc1	0	0
Cc1nc(Nc2cc(Nc3ccccn3)c(C(F)(F)F)cn2)cc(-c2cncnc2)n1	0	0
COc1ccc(-c2nc3ncnc(Nc4ccc(NC(C)=O)cc4)c3[nH]2)cn1	0	0
C[C@@H]1CN(C(=O)Nc2cccc(Nc3nccc(-c4ccc(N5CCC(O)CC5)c(C#N)c4)n3)c2)C[C@H](C)O1	0	76
COc1ccc(CC(=O)Nc2cc(Nc3ccccc3C(N)=O)c(C(F)(F)F)cn2)cc1	0	76.1
COc1cc(Nc2nc(Nc3cc(OC)c(OC)c(OC)c3)c3ncn(Cc4ccc(C(F)(F)F)cc4)c3n2)cc(OC)c1OC	0	0
O=C(NCCCN1CCCC1=O)c1csc(-c2cccs2)n1	0	0
O=C(NCCN1CCOCC1)c1ccnc(NCc2ccc3c(c2)OCO3)c1	0	0
CN(C)CCOC(c1ccccc1)c1ccc(Br)cc1 (configuration not stated)	-	0
COc1cc(NC(=O)c2cccc(-n3ncc4cc(Nc5cccc(C)c5)ccc43)c2)cc(OC)c1OC	0	0
CCN(CC)C(=O)C1CCCN(c2cc(C(=O)Nc3ccc(N4CCOCC4)cc3)ccn2)C1 (configuration not stated)	0	59.6
CCCNc1nc(N2CCN(c3ccccn3)CC2)nc2c1ncn2C(C)C	0	0
Cc1cc2c(NC3CCCN(C(=O)C(O)c4ccc(Cl)cc4)C3)cccc2nn1 (configuration not stated)	0	52
Cn1cc(-c2cccc3nc(Nc4ccc(-n5cnc(N6CCOCC6)n5)cc4)ncc23)cn1	0	0
c1ccc(Nc2cc(Nc3ccncc3)ncn2)cc1	0	61.0
CNS(=O)(=O)c1ccccc1Nc1cc(Nc2ccccc2S(=O)(=O)NC)c(C(F)(F)F)cn1	0	0
CNC(=O)c1ccccc1Nc1cc(NC(=O)Cc2ccc3c(c2)OCO3)ncc1C(F)(F)F	0	55.4
O=[N+]([O-])c1ccc(S(=O)(=O)Nc2nccs2)cc1	-	0
COc1ccc(C(=O)c2oc3ccccc3c2NC(=O)c2ccncc2)cc1	-	0
COc1cc(Nc2nc(-c3ccccc3)ncc2C)cc(OC)c1OC	0	49
SMILES	ASK1 inh	ULK1 inh
CCN(CC)c1nc(NCCc2ccc(OC)cc2)nc(Nc2cccc(N(C)C)c2)n1	0	0
CS(=O)(=O)Nc1ccc(-c2ccnc(Nc3ccc(-n4cncn4)cc3)n2)cc1	0	67.2
FC(F)(F)c1ccc(Cn2cnc3c(Nc4ccc(N5CCOCC5)cc4)nc(Nc4ccccc4)nc32)cc1	0	0
c1ccc(CN2CCC(Nc3cc(Nc4ccc(N5CCOCC5)cc4)ncn3)CC2)cc1	0	0
Oc1ccc(CCNc2nc(N3CCN(Cc4ccc5c(c4)OCO5)CC3)nc3c2ncn3C2CCCCC2)cc1	0	0
CNC(=O)c1ncccc1Nc1cc(Nc2ccc3c(c2)CCC(=O)N3)ncc1C(F)(F)F	0	47.5
CNC(=O)c1ccccc1Nc1cc(Nc2ccc3[nH]c(=O)oc3c2)ncc1C(F)(F)F	0	79
O=C(Nc1ccc(N2CCOCC2)cc1)c1ccnc(Nc2ccncc2)c1	0	48.7
NC(=O)c1cnc(Nc2ccnc(Nc3ccc(N4CCOCC4)cc3)c2)s1	0	0
CC(C)n1c(-c2ccc(N3CCOCC3)nc2)nc2c(NCc3nc4ccccc4[nH]3)ncnc21	0	0
Cc1nc(C)n(-c2ccc(Nc3nccc(-c4cc(F)cc(-c5ccnn5C)c4)n3)cc2)n1	0	0
CNC(=O)c1ccccc1Nc1cc(NC(=O)Cc2ccccc2OC)ncc1C(F)(F)F	0	51.3
O=C(NCCN1CCOCC1)c1cccc(-n2cc(NC(=O)C3CCc4ccccc43)cn2)c1 (configuration not stated)	0	0
O=C(Nc1ccc(-c2cn[nH]c2)cc1)C1COc2ccccc2O1 (configuration not stated)	0	0
CC(=O)N1CCC(Nc2ncc3cccc(-c4ccc(C)nc4)c3n2)CC1	0	0
COc1ccc(CC(=O)Nc2cc(N3c4ccccc4C(=O)NC3(C)C)ccn2)cc1	0	0
c1ccc(OCCNc2nc(Nc3ccncc3)nc3c2ncn3C2CCCCC2)cc1	0	0
COc1ccc(CCNC(=O)c2cccc(-c3ccc(OC)nc3)c2)cc1	0	0
NC(=O)c1ccc2[nH]nc(-c3cccc(OCCN4CCCCC4)c3)c2c1	0	61.0
N#Cc1ccc(Nc2ncc(Cl)c(Nc3ccccc3C(N)=O)n2)cc1	0	46.2
COc1cccc(CN(CCCN2CCN(C)CC2)C(=O)c2cc3ccc(-c4cn[nH]c4)nc3[nH]2)c1	0	0
Cc1ncn(-c2ccc(Nc3nccc(-c4ccc(N5CCC(O)CC5)nc4)n3)cc2)n1	0	46
